# Test results as given in PubChem BioAssay AID1457 (National Center for Advancing Translational Sciences (NCATS), 2008).
# Screen size: about 210,000 compounds; about 730 (0.35%) were called active. Another 1% or so got no clear call; they are omitted. The full list was thinned out, with actives kept by preference. Values without a mark were called inactive. Calls follow the shape of the dose curve; as a rule, active = well fitted inhibition curve with a large enough effect; inconclusive = small, poorly fitted or top-dose-only effect; inactive = no such curve, though single readings can be large or run the other way.
# Test: qHTS Assay for Identifying the Cell-Membrane Permeable IMPase Inhibitors: Potentiation with Lithium;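 also: IP1 builds up when IMPase is blocked and the TR-FRET signal falls; nearly all actives have a fitted effect of over 50% in size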;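 as to activity, negative = IMPase inhibition: plate controls were basal vehicle for no effect and high inhibitor control for full effect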
# Details: CHO-M1 cells, IP1 TR-FRET (IP-One), carbachol + lithium; series mostly up to 59.4 µM; activity, negative = IMPase inhibition: at the top concentration
# Source text: NIH Chemical Genomics Center [NCGC]
# NIH Molecular Libraries Probe Production centers Network [MLPCN]
# Assay Submitter (PI): Wei Zheng
# Lithium has been widely used for the treatment of bipolar disorder. But lithium has a narrow therapeutic index and it can cause side effects such as thirst, weight gain, tremor, polyuria and memory problems. Although the mechanism for lithium action in treatment of bipolar disorder is still not fully understood, inhibition of inositol monophosphatase (IMPase) and the subsequent depletion of the inositol pool in living cells have been implicated as the primary therapeutic benefit of lithium therapy. Therefore, a selective IMPase inhibitor with reduced side effects might be a good drug candidate to replace lithium for the treatment of bipolar disorder. Several IMPase inhibitors have been discovered previously. However, they are not suitable for therapeutic use because of their poor cell membrane penetrability or oral bioavailability; the development of new cell-permeable IMPase inhibitors is needed.
# IMPase catalyzes the hydrolysis of inositol-1-phosphate (IP1) to release free inositol. Binding of an agonist to a Gq coupled GPCR results in the activation of PLC, which hydrolyzes the PIP2 to form inositol-1,4,5-trisphosphate (IP3) and diacyl glycerol (DAG). While DAG activates protein kinase C (PKC), IP3 triggers the elevation of intracellular free Ca2+. The IP3 is very rapidly inactivated by hydrolysis to IP2, IP1 and then inositol by a series of enzymes including IMPase. Free inositols are used for synthesis of PI and thus start another inositol cycle.
# To identify new cell-permeable IMPase inhibitors, we developed a cell-based IMPase assay in which the cytosolic IP1 is measured by a time-resolved fluorescence resonance energy transfer (TR-FRET) assay. In this assay, an IP1 specific antibody is used to detect the labeled IP1 tracer. When the cell lysate contains the elevated IP1 due to the inhibition of IMPase, the TR-FRET between the labeled antibody and IP1 tracer is disrupted resulting in a reduction in the total signal. Since the TR-FRET is used, this cell-based assay is a homogenous assay without cell wash and medium change that is suitable for assay miniaturization and HTS. In this particular assay, a small amount of lithium is added to potentiate the response of weak activators.
# NCGC Assay Protocol Summary:
# A Chinese hamster ovary (CHO) cell line stably expressing the M1 receptor (CHO-M1) was obtained from ATCC and maintained in F-12 Kaighn's media (Invitrogen, Carlsbad, CA) supplemented with 10 % FBS, 100 units/ml penicillin, 100 ug/ml streptomycin and 250 ug/ml geneticin at 37C, 5% CO2 in a humidified atmosphere. Before the assay, aliquots of cells were frozen and stored at -135C. The assay was performed in 1536-well format. Data are reported for both the ratio of the two emission wavelengths, and also for the component 'donor' channel, Em2=620. […] AC50 values were determined from concentration-response data modeled with the standard Hill equation.
# (1) Frozen CHO-M1 cells were thaw, washed once with fresh media and resuspended in F12K media containing 10% FBS, 100 units/ml penicillin and 100 ug/ml streptomycin. Cells were plated at 4ul/well (2000 cells) in white, tissue culture treated 1536-well plates, and then cultured at 37C, 5 % CO2 for 16 to 30 hours.
# (2) Add 23 nl/well of compound in DMSO solution. The final titration for each compound was between 0.6 nM and 46 uM.
# (4) Incubation at 37C, 5 % CO2 for 30 min.
# (5) Add 1 ul/well of d2-conjugated IP1 (d2-IP1) and 1 ul/well of Eu+ cryptate conjugated anti-IP1 antibody (Eu+-Ab) prepared in the cell lysis buffer, both from the IP-One kit (Cisbio, MA).
# (6) Incubate at room temperature for 10 minutes.
# (7) Detect the assay plate (Ex = 320, Em1 =665 and Em2 620) in a ViewLux plate reader.
# Potency is read from the fitted curve at half-maximal effect.
SMILES,"activity, negative = IMPase inhibition",Potency
O=C1C=C(c2ccccc2)CCC1,12.3%,–
C=CCC(C)(O)c1ccco1 (configuration not stated),12.8%,–
C=CC1=C2C=C(C3CC3)N(CC(C)C)C=C2C(=O)C(C)(OC(=O)c2ccco2)C1=O (configuration not stated),7.37%,–
CCC(C)[C@@H](N)C(=O)O (some centres not stated),-2.45%,–
CCCCC/C=C\CC1OC1CCCCCCCC(=O)O (configuration not stated),–,inactive
C=CCN(CC=C)S(=O)(=O)c1ccc(C(=O)Nc2nc3c(s2)CCc2ccccc2-3)cc1,6.49%,–
COc1ccc(CCCOC(Cn2ccnc2)c2ccc(OC)cc2)cc1 (configuration not stated),–,inactive
COc1ccc(-c2nc3c(c4c2C[C@H](c2ccccc2)OC4)CN(S(=O)(=O)c2c(C)noc2C)CC3)c(C)c1,2.36%,–
CC(Nc1oc(-c2ccccc2)nc1-c1ccccc1)c1ccccc1 (configuration not stated),–,inactive
C=C(C(C)=O)C(O)c1ccc([N+](=O)[O-])cc1 (configuration not stated),39.2%,–
COCCCN1C(=O)C(=O)/C(=C(/O)c2ccc3c(c2)CC(C)O3)C1c1cccnc1 (configuration not stated),–,8.91 µM (active)
Cc1ccc(S(=O)(=O)N2CC(=O)Nc3ccccc32)cc1C,-2.99% [at 38.3 µM],–
S=c1nccc(-c2cc(Cl)sc2Cl)[nH]1,–,11.2 µM (active)
O=C1OCCN1C(=O)[C@H]1[C@H](c2ccccc2)C(c2ccc(F)cc2)=NN1c1ccccc1,-13.4%,–
CC(C)c1cnc(NC(=O)Cc2ccccc2)s1,-1.45%,–
CN(C)[C@@H]1C(=O)C(C(N)=O)=C(O)[C@@]2(O)C(=O)C3=C(O)c4c(O)ccc(Cl)c4[C@@H](O)[C@H]3C[C@@H]12,–,3.98 µM (active)
CCN(CC)CCN1C(=O)C(=O)/C(=C(/O)c2ccccc2)C1c1ccccc1F (configuration not stated),5.01% [at 38.3 µM],–
CSc1ncnc2sc(C)c(C)c12,1.83%,–
O=C1CCC[C@@H]2CC(N3CCCCC3)C[C@@H]3CCN1[C@H]23 (some centres not stated),16.1%,–
Cc1ccc2cc(C#N)c(SCC(=O)NCC3CCCO3)nc2c1C (configuration not stated),-16.1% [at 38.3 µM],–
c1ccc2sc(SCCSc3nc4ccccc4s3)nc2c1,-2.64%,–
COC(=O)C1=C(C(=O)OC)[C@@H]2N(C)c3ccccc3[C@@]23C[C@@H](C(=O)OC)N(C(=O)c2ccco2)C3=N1,-2.84%,–
C=CCC1CCC(=O)N2CCCC12 (configuration not stated),8.46%,–
CCN(CC)C(=O)c1sc2nc(-c3ccccc3)ccc2c1N,–,10 µM (active)

SMILES,"activity, negative = IMPase inhibition",Potency
COC(=O)CCCC1=CC2=CC(=O)C(C)(OC(=O)c3cccs3)C(=O)C2=CN1CC1CC1 (configuration not stated),4.7%,–
O=C(c1ccco1)N1CCC2(CC1)CCN(c1ncccn1)CC2,2.75%,–
O=C1CN(c2nc(-c3ccccc3)c3cc(Br)ccc3n2)c2ccccc2N1,–,12.6 µM (active)
Cc1cc(C)n(-c2nc(SCC(=O)N3CCCC3)c3c4c(sc3n2)CCCC4)n1,16.9%,–
COC(=O)C1=C(C(=O)OC)[C@@H]2N(C)c3ccccc3[C@@]23C[C@@H](C(=O)OC)N(C(C)=O)C3=N1,-5.12%,–
Cc1cc(NC(=O)COc2ccc(Cl)cc2Cl)n(CCC#N)n1,-18.1% [at 38.3 µM],–
CC(=O)CC(c1ccccc1)C1C(=O)Oc2ccccc2C1=O (configuration not stated),0.184%,–
CC(=O)Oc1ccc(NC(=O)CCC2CCCCC2)c(C(=O)O)c1,6.82%,–
COc1ccc(CC(=O)Nc2ccc(-c3nnc(-c4ccccc4)o3)cc2)cc1,–,10 µM (active)
COc1ccc2c(c1)O[C@@H](c1ccc3c(c1)OCO3)[C@H](OC(=O)NCc1ccco1)C2=O,-3.02%,–
C[C@H]1Cc2c(COc3ccccc3)nc3c(c2CO1)CN(C(=O)Nc1cccc(C#N)c1)CC3,-3.57%,–
CC(C)(C)OC(=O)NCCCC1=CC2=CC(=O)C(C)(OC(=O)c3ccco3)C(=O)C2=CO1 (configuration not stated),13.9%,–
COc1ccc(CC(N)C(=O)NC2C(O)[C@H](n3cnc4c(N(C)C)ncnc43)O[C@@H]2CO)cc1 (some centres not stated),0.536%,–
CC1(OC(=O)c2ccc(Cl)nc2)C(=O)Cc2cc(-c3ccsc3)ncc2C1=O (configuration not stated),9.99%,–
COC(=O)CSc1nccc(-c2cccs2)n1,-12.7%,–
Cc1ccc(C)c(S(=O)(=O)N2CC(=O)Nc3ccccc32)c1,21.6% [at 38.3 µM],–
COc1ccccc1C1/C(=C(/O)c2ccc(OC(C)C)cc2)C(=O)C(=O)N1c1cc(C)on1 (configuration not stated),6.7% [at 38.3 µM],–
COC(=O)CCCC1=CC2=CC(=O)C(C)(OC(=O)c3cccs3)C(=O)C2=CN1c1cccc(C#N)c1 (configuration not stated),-6.28%,–
COc1cc(C2/C(=C(\O)c3ccc4c(c3)CC(C)O4)C(=O)C(=O)N2Cc2ccco2)ccc1O (configuration not stated),-13.8%,–
O=C(CN1C(=O)c2cccc3cccc(c23)C1=O)N1CCCCC1,-1.07%,–
CC(=O)c1sc(NC(=O)c2cccc3ccccc23)nc1C,-12.6% [at 38.3 µM],–
C[N+](C)(CCCCCC[N+](C)(C)CCCN1C(=O)c2cccc3cccc(c23)C1=O)CCCN1C(=O)c2cccc3cccc(c23)C1=O,–,10 µM (active)
COC(=O)CC1c2ccccc2C(Cc2ccc(OC)cc2)=C(C)N1C(=O)OC (configuration not stated),3.73%,–
